Measured values: PubChem BioAssay (NCI)
The panel holds about 83,000 compounds, 20% with a hit somewhere; the sample as a whole holds those more often.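 The endpoint reported here, percent growth, reads 100 for growth as untreated, 0 for no net growth and -100 for all cells dead.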 Unmarked numbers belong to inactive results. Calls of active or inactive are those of the source. How the source made its calls: active means growth percent below 10; inactive means the rest.

Experiments:
Test in all cases: NCI-60 one-dose screen, 48 h (100 = growth as untreated, 0 = no growth, -100 = all killed)
[1] = system: DU-145 prostate; conditions: 10 µM unless noted
[2] = system: K-562 leukemia; conditions: 10 µM unless noted
[3] = system: MALME-3M melanoma; conditions: 10 µM unless noted
[4] = system: MDA-MB-231 breast; conditions: 10 µM unless noted
[5] = system: RXF 393 renal; conditions: 10 µM unless noted
[6] = system: SF-268 CNS; conditions: 10 µM unless noted
[7] = system: SF-295 CNS; conditions: 10 µM unless noted
[8] = system: SF-539 CNS; conditions: 10 µM unless noted
[9] = system: UACC-257 melanoma; conditions: 10 µM
[10] = system: M14 melanoma; conditions: 10 µM unless noted
[11] = system: HCT-15 colon; conditions: 10 µM unless noted
[12] = system: HT29 colon; conditions: 10 µM unless noted
[13] = system: SNB-19 CNS; conditions: 10 µM unless noted
[14] = system: U251 CNS; conditions: 10 µM unless noted
[15] = system: PC-3 prostate; conditions: 10 µM unless noted
[16] = system: SK-MEL-5 melanoma; conditions: 10 µM unless noted
[17] = system: UACC-62 melanoma; conditions: 10 µM unless noted
[18] = system: LOX IMVI melanoma; conditions: 10 µM unless noted
[19] = system: SK-MEL-28 melanoma; conditions: 10 µM unless noted

Structure (SMILES)	growth [1]	growth [2]	growth [3]	growth [4]	growth [5]	growth [6]	growth [7]	growth [8]	growth [9]	growth [10]	growth [11]	growth [12]	growth [13]	growth [14]	growth [15]	growth [16]	growth [17]	growth [18]	growth [19]
COc1cc2cc(Oc3ccc(NC(=O)Nc4cc(C(F)(F)F)cc(C(F)(F)F)c4)cc3)c(C)nc2cc1OCCN(C)C	120%	106%	106%	104%	112%	106%	103%	100%	103%	107%	103%	120%	103%	107%	110%	102%	93.1%	108%	110%
Cc1ccc(Nc2ncnc3c2c(C)nn3-c2ccc([N+](=O)[O-])cc2)cc1	89.4%	69.1%	84.7%	80.8%	60.8%	79.1%	69.7%	74.4%	93.3%	80.6%	82.5%	80.3%	88.8%	60.1%	78.4%	92.9%	92.2%	–	97.5%
Oc1ccccc1-c1nnc(SCc2ccc(O)c3ncccc23)n1-c1ccccc1	22.9%	10.8%	0.0457% (active)	28.2%	-9.85% (active)	14.9%	1.17% (active)	7.96% (active)	1.58% (active)	-28.3% (active)	17.6%	14.6%	16.5%	11.5%	20.5%	-60.3% (active)	-8.29% (active)	3.79% (active)	14.8%
COc1cc(/C=N/n2cnc3oc(-c4ccccc4)cc3c2=N)cc(CN2CCN(C)CC2)c1O	110%	26.3%	113%	79.3%	27.7%	93.6%	109%	94%	106%	103%	81.4%	48.3%	110%	108%	77.7%	87.9%	102%	79%	94.1%
O=C(CCCCCCN1CC(=O)N2[C@@H](c3cccc(Br)c3)c3[nH]c4ccccc4c3C[C@H]2C1=O)NO	24.2%	15.5%	29.3%	11.7%	-16.7% (active)	24.9%	15.6%	32.2%	44.9%	27.4%	68.7%	14.8%	38%	25%	32.8%	15.2%	1.57% (active)	-59.8% (active)	26.6%
Oc1ccccc1-c1nnc(SCc2ccc(O)c3ncccc23)o1	29.6%	19.8%	30.3%	60.6%	29.4%	34.1%	15.3%	37%	25.2%	27.4%	16.3%	102%	29.1%	23.6%	19.2%	-4.08% (active)	30.2%	39.1%	51.2%
CCOc1ccc2nc(NC(=O)Nc3ccccc3C)sc2c1	70.3%	14.6%	48.6%	71.2%	49.5%	78.6%	35.2%	57.1%	68.4%	23.4%	27%	14.9%	53.8%	48.2%	57.6%	59.6%	47.2%	–	54.1%
Oc1ccc(CSc2nnc(-c3ccc(Oc4ccccc4)cc3)n2-c2ccccc2)c2cccnc12	26.5%	15.3%	11.9%	35.8%	21.5%	22.3%	0.102% (active)	2.32% (active)	0.403% (active)	-4.33% (active)	10.8%	44.8%	13.8%	11.9%	17.3%	-24.1% (active)	-25.4% (active)	4.48% (active)	14.6%
N/C(=N\c1nc2c(Cl)cccc2s1)C(Cl)(Cl)Cl	3.92% (active)	91.3%	104%	76.1%	55.2%	81%	20.1%	71.1%	90.7%	97.7%	81.3%	46.8%	72.7%	57.3%	65%	96.1%	75.4%	62.4%	83.3%
O=C(Nc1ccc(Cl)cc1)Nc1nc2ccc([N+](=O)[O-])cc2s1	14%	1.43% (active)	-21.3% (active)	-17.5% (active)	-37.2% (active)	7.98% (active)	-57.9% (active)	-22.3% (active)	-32.6% (active)	-20.4% (active)	-42.7% (active)	1.88% (active)	11.5%	-11% (active)	-7.8% (active)	-83.7% (active)	-30.2% (active)	–	-12.3% (active)
O=C1[C@@H]2Cc3c([nH]c4ccccc34)[C@H](c3c(Cl)cccc3Cl)N2C(=O)CN1C1CCN(Cc2c(F)cccc2F)CC1	58.8%	66.3%	64.9%	69%	65.4%	76.1%	101%	52.2%	99.1%	75.2%	52.2%	63.9%	81.7%	73.5%	69.9%	53.4%	76.8%	-47.1% (active)	75%
CCN(CC)CCCC(C)NCC(=O)NC(c1ccc2c(c1)OCO2)c1cc(Cl)c2cccnc2c1O (stereo unspecified)	44.2%	10.6%	5.27% (active)	35.5%	67.5%	22.7%	-53.3% (active)	6.63% (active)	76.6%	-9.39% (active)	20.6%	23.6%	38.1%	30.2%	20.1%	-77.4% (active)	-17.6% (active)	-30.1% (active)	46.5%
COc1cc(/C=N/n2cnc3oc(-c4ccccc4)cc3c2=N)cc(CN2CCOCC2)c1O	89.3%	5.46% (active)	66.4%	51.4%	-18.4% (active)	72.4%	68.1%	60.9%	110%	73%	27.9%	60.3%	101%	53.7%	64.6%	62.3%	62.5%	8.3% (active)	78.3%
Oc1ccc(CSc2nnc(-c3cnccn3)n2-c2ccccc2)c2cccnc12	35.6%	19.6%	42.9%	32.1%	33.7%	22.4%	7.13% (active)	22.7%	17.4%	16.8%	19.3%	79.5%	19.7%	20.4%	30%	-22.6% (active)	2.61% (active)	15.5%	32.5%
O=C(O)c1ccc(-n2cc(CNc3ccc(F)cc3)c(-c3ccc(C(F)(F)F)cc3)n2)cc1	98.2%	58.6%	97.6%	100%	88.2%	80.9%	63.9%	88.8%	90.9%	92.6%	65.4%	96.9%	84.3%	79.3%	79.4%	67.9%	89.9%	99.5%	88.1%
O=C(COc1ccc(/C=C2\SC(=O)NC2=O)cc1)Nc1ccc(C(=O)/C=C/c2cc3ccccc3nc2Cl)cc1	88.7%	41%	98.5%	86.6%	1.92% (active)	78.2%	75.6%	81.5%	75.3%	80%	76.8%	4.19% (active)	82%	69%	65.6%	33.5%	70.6%	47.8%	99.2%
